# Measured values taken from the supplement of paper PMC12282887.
# ± gives the standard deviation of the averaged measurements.
# Columns and labels:
# Experiment in all cases: promoter activity interaction Z-score (Lux/OD deviation from empty-vector control); higher = stronger promoter induction by the compound
# [1] = test system: E. coli BW25113 acrABp lux reporter
# Procedure, shortened: (§1)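 Reporter strains of E. coli BW25113 grew at 37°C in 40 µl LB Lennox in 384-well plates. Readings of OD600 and luminescence were taken every 30 min over 12 h, integrated over 0–8 h (wild type) or 1–9 h (deletion strains), and wells below 10% of the median growth value were excluded. Scores are Z-transformed residuals of growth-normalised luminescence from a fit against a control.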
# [2] = test system: E. coli BW25113 marRABp lux reporter
# Procedure, shortened: as §1
# [3] = test system: E. coli BW25113 micFp lux reporter
# Procedure, shortened: as §1
# [4] = test system: E. coli BW25113 ompFp lux reporter
# Procedure, shortened: as §1
# [5] = test system: E. coli BW25113 robp lux reporter
# Procedure, shortened: as §1
# [6] = test system: E. coli BW25113 soxSp lux reporter
# Procedure, shortened: as §1
# [7] = 0.25 µg/ml, genetic background: wild type
# [8] = 0.25 µg/ml, genetic background: ΔmarA
# [9] = 0.25 µg/ml, genetic background: Δrob
# [10] = 0.25 µg/ml, genetic background: ΔsoxS
# [11] = 0.5 µg/ml, genetic background: wild type
# [12] = 0.5 µg/ml, genetic background: ΔmarA
# [13] = 0.5 µg/ml, genetic background: Δrob
# [14] = 0.5 µg/ml, genetic background: ΔsoxS
# [15] = 1 µg/ml, genetic background: wild type
# [16] = 1 µg/ml, genetic background: ΔmarA
# [17] = 1 µg/ml, genetic background: Δrob
# [18] = 1 µg/ml, genetic background: ΔsoxS
# [19] = 2 µg/ml, genetic background: wild type
# [20] = 2 µg/ml, genetic background: ΔmarA
# [21] = 2 µg/ml, genetic background: Δrob
# [22] = 2 µg/ml, genetic background: ΔsoxS
smiles,measurement,setting,value
CC1(C)S[C@@H]2[C@H](NC(=O)[C@H](N)c3ccc(O)cc3)C(=O)N2[C@H]1C(=O)O [Amoxicillin],promoter activity interaction Z-score,[1]; [7],-0.14 ± 0.051
same,promoter activity interaction Z-score,[1]; [8],-0.253 ± 0.59
same,promoter activity interaction Z-score,[1]; [9],-0.295 ± 0.22
same,promoter activity interaction Z-score,[1]; [10],-0.0223 ± 0.27
same,promoter activity interaction Z-score,[1]; [11],0.0232 ± 0.18
same,promoter activity interaction Z-score,[1]; [12],0.274 ± 0.094
same,promoter activity interaction Z-score,[1]; [13],-0.216 ± 0.0076
same,promoter activity interaction Z-score,[1]; [14],-0.454 ± 0.18
same,promoter activity interaction Z-score,[1]; [15],0.074 ± 0.092
same,promoter activity interaction Z-score,[1]; [16],-0.334 ± 1.8
same,promoter activity interaction Z-score,[1]; [17],-0.382 ± 0.033
same,promoter activity interaction Z-score,[1]; [18],-0.0766 ± 0.0011
same,promoter activity interaction Z-score,[1]; [19],2.15
same,promoter activity interaction Z-score,[1]; [20],0.388
same,promoter activity interaction Z-score,[1]; [21],0.134
same,promoter activity interaction Z-score,[2]; [7],-0.00562 ± 0.025
same,promoter activity interaction Z-score,[2]; [8],-0.347 ± 0.22
same,promoter activity interaction Z-score,[2]; [9],-0.215 ± 0.082
same,promoter activity interaction Z-score,[2]; [10],-0.207 ± 0.2
same,promoter activity interaction Z-score,[2]; [11],-0.157 ± 0.027
same,promoter activity interaction Z-score,[2]; [12],-0.297 ± 0.22
same,promoter activity interaction Z-score,[2]; [13],-0.322 ± 0.047
same,promoter activity interaction Z-score,[2]; [14],-0.372 ± 0.14
same,promoter activity interaction Z-score,[2]; [15],-0.138 ± 0.097
same,promoter activity interaction Z-score,[2]; [16],-0.483 ± 0.18
same,promoter activity interaction Z-score,[2]; [17],-0.211 ± 0.031
same,promoter activity interaction Z-score,[2]; [18],-0.251 ± 0.091
same,promoter activity interaction Z-score,[2]; [19],2.97
same,promoter activity interaction Z-score,[2]; [20],2.07
same,promoter activity interaction Z-score,[2]; [21],3.21
same,promoter activity interaction Z-score,[2]; [22],1.67
same,promoter activity interaction Z-score,[3]; [7],0.256 ± 0.44
same,promoter activity interaction Z-score,[3]; [8],-0.0861 ± 0.065
same,promoter activity interaction Z-score,[3]; [9],0.0252 ± 0.083
same,promoter activity interaction Z-score,[3]; [10],-0.211 ± 0.11
same,promoter activity interaction Z-score,[3]; [11],0.278 ± 0.29
same,promoter activity interaction Z-score,[3]; [12],-0.0538 ± 0.13
same,promoter activity interaction Z-score,[3]; [13],0.0683 ± 0.17
same,promoter activity interaction Z-score,[3]; [14],-0.261 ± 0.46
same,promoter activity interaction Z-score,[3]; [15],0.0789 ± 0.095
same,promoter activity interaction Z-score,[3]; [16],-0.0503 ± 0.00046
same,promoter activity interaction Z-score,[3]; [17],0.0923 ± 0.071
same,promoter activity interaction Z-score,[3]; [18],-0.05 ± 0.078
same,promoter activity interaction Z-score,[3]; [19],1.75 ± 2.8
same,promoter activity interaction Z-score,[3]; [20],-0.285 ± 0.003
same,promoter activity interaction Z-score,[3]; [21],-0.0252 ± 0.1
same,promoter activity interaction Z-score,[3]; [22],-0.185 ± 0.25
same,promoter activity interaction Z-score,[4]; [7],0.146 ± 0.14
same,promoter activity interaction Z-score,[4]; [8],-0.696 ± 0.38
same,promoter activity interaction Z-score,[4]; [9],-0.183 ± 0.067
same,promoter activity interaction Z-score,[4]; [10],-0.811 ± 0.064
same,promoter activity interaction Z-score,[4]; [11],0.133 ± 0.13
same,promoter activity interaction Z-score,[4]; [12],-0.265 ± 0.34
same,promoter activity interaction Z-score,[4]; [13],-0.637 ± 0.024
same,promoter activity interaction Z-score,[4]; [14],-0.837 ± 0.48
same,promoter activity interaction Z-score,[4]; [15],-0.523 ± 0.21
same,promoter activity interaction Z-score,[4]; [16],-0.753 ± 0.13
same,promoter activity interaction Z-score,[4]; [17],-0.725 ± 0.24
same,promoter activity interaction Z-score,[4]; [18],-0.869 ± 0.041
same,promoter activity interaction Z-score,[4]; [20],-1.92
same,promoter activity interaction Z-score,[5]; [7],0.459 ± 0.29
same,promoter activity interaction Z-score,[5]; [8],-0.028 ± 0.04
same,promoter activity interaction Z-score,[5]; [9],-0.226 ± 0.034
same,promoter activity interaction Z-score,[5]; [10],-0.349 ± 0.75
same,promoter activity interaction Z-score,[5]; [11],0.699 ± 0.03
same,promoter activity interaction Z-score,[5]; [12],-0.354 ± 0.23
same,promoter activity interaction Z-score,[5]; [13],0.168 ± 0.52
same,promoter activity interaction Z-score,[5]; [14],-0.698 ± 0.12
same,promoter activity interaction Z-score,[5]; [15],-0.0437 ± 0.14
same,promoter activity interaction Z-score,[5]; [16],-0.0839 ± 0.86
same,promoter activity interaction Z-score,[5]; [17],0.396 ± 1.2
same,promoter activity interaction Z-score,[5]; [18],-1.05 ± 0.49
same,promoter activity interaction Z-score,[5]; [19],-1.64
same,promoter activity interaction Z-score,[5]; [20],0.17
same,promoter activity interaction Z-score,[6]; [7],0.174 ± 0.46
same,promoter activity interaction Z-score,[6]; [8],-0.165 ± 0.13
same,promoter activity interaction Z-score,[6]; [9],0.236 ± 0.24
same,promoter activity interaction Z-score,[6]; [10],-0.199 ± 0.15
same,promoter activity interaction Z-score,[6]; [11],0.319 ± 0.15
same,promoter activity interaction Z-score,[6]; [12],-0.00956 ± 0.1
same,promoter activity interaction Z-score,[6]; [13],0.0715 ± 0.076
same,promoter activity interaction Z-score,[6]; [14],-0.424 ± 0.15
same,promoter activity interaction Z-score,[6]; [15],0.0777 ± 0.017
same,promoter activity interaction Z-score,[6]; [16],-0.259 ± 0.12
same,promoter activity interaction Z-score,[6]; [17],0.156 ± 0.14
same,promoter activity interaction Z-score,[6]; [18],-0.361 ± 0.23
same,promoter activity interaction Z-score,[6]; [19],0.325 ± 0.57
same,promoter activity interaction Z-score,[6]; [20],-0.389 ± 0.55
same,promoter activity interaction Z-score,[6]; [21],0.0112 ± 0.1
same,promoter activity interaction Z-score,[6]; [22],0.999 ± 0.21
